The test can be described thus: JC-1 mitochondrial signal, unstimulated MM1S myeloma – cell-based, JC-1 fluorescence, 24 h, 100 nL compound, profiling panel (AID 1170). Note: test concentration not given here. The note with it: MM1S mitochondrial potential, higher = more signal.
Compound `CC1CC/C=C\[C@H]2OC34C=CCN(C(C)C)C(=O)[C@H]3N(CCO)C(=O)[C@@H]4C2C(=O)O1` (some centres undefined) gave a z-score of 1.65.
In turn, `C=C(/C(=C/C[C@H](OC(=O)c1ccncc1)c1ccc(CO)o1)c1cnc2ccccc2c1)C(C)C` gave a z-score of -0.161.
For `Cc1ccc(F)cc1S(=O)(=O)N[C@@H]1CCN(Cc2ccc(Br)cc2)C1`, the z-score is -0.555.
Compound `CN1C2C=C(CCCO)C(C3C(=O)N(C(N)=O)C(=O)C32)C1C1CC1` (centres undefined) displayed a z-score of 0.238.
To `Cc1ccc(S[C@]2(C(=O)O)CC(=O)N(C3CCCCC3)[C@@H]2c2ccc(CO)cc2I)cc1` belongs 0.0653.
To `COCCOC(=O)N1C(=O)[C@@]2(c3cc(C#CC4(O)CCCCCC4)ccc31)[C@H](C(=O)N1CCc3cc(OC)c(OC)cc3C1)[C@H]1C(=O)O[C@H](c3ccccc3)[C@H](c3ccccc3)N1[C@@H]2c1ccc(OCCO)cc1` belongs -1.39; to `COC(=O)[C@@]1(Cc2ccc(OC)cc2)[C@H]2c3cc(C(=O)N4CCCC4)n(CCc4c[nH]c5ccc(O)cc45)c3C[C@H]2CN1C(=O)c1ccccc1`, -0.401; to `CN(C)C(=O)[C@]1(CCC(=O)OC(C)(C)C)N=C(c2ccc(OCCCO)cc2)O[C@@H]1c1ccccc1CN=[N+]=[N-]`, -0.412.
In the case of `CCOC(=O)C1=CC[C@@H](c2ccccc2)N(S(=O)(=O)c2ccc(C)cc2)[C@H]1c1ccccc1`, the z-score was -0.0355.
`NC(=O)[C@H]1[C@@H]2C(=O)O[C@@H](c3ccccc3)[C@@H](c3ccccc3)N2[C@@H](c2ccc(OCCO)cc2)[C@]12C(=O)Nc1ccc(C#CCCO)cc12` registered a z-score of -1.18.
In the case of `CCCCCCCCCC(O)C1C=CC2C(=O)N(c3ccccc3)C(=O)C2N1Nc1cc(OC)c(OC)c(OC)c1` (centres undefined), the z-score was -1.21.
To `COc1cc(OC)c(C(O)C2C=CC3C(=O)N(Cc4ccccc4)C(=O)C3N2n2cnnc2)cc1Br` (centres undefined) belongs -0.395; to `O=C1O[C@@H](c2ccccc2)[C@@H](c2ccccc2)N2[C@@H](c3ccc(OCCO)cc3)[C@]3(C(=O)Nc4ccc(C#CC5=CCCCC5)cc43)[C@@H](C(=O)NC[C@H](O)c3ccccc3)[C@H]12`, -1.24.
The result for `CC(C)[Si](C#CCCCC#N)(O[C@H](c1ccccc1)c1cn(Cc2ccccc2)nn1)C(C)C` reads -1.31; that for `CC1=C2[C@@H](CCc3ccccc3)OB(O)C[C@@H]2[C@@H]2C(=O)N(C)C(=O)[C@@H]2C1`, -0.423.
The result for `COc1ccc([Si](C)(C)[C@H]2[C@H](CC(=O)N(CCO)Cc3ccccc3)O[C@@]3(C(=O)N(C)c4c(Br)cc(C)cc43)[C@@H]2C)cc1` reads -2.16; that for `C=CC[C@@]1(C(=O)NCCCOC)N=C(c2ccc(OCCCO)cc2)O[C@@H]1c1ccccc1N=[N+]=[N-]`, -0.917.
The compound `COC(=O)C(CC#Cc1ccc2c(c1)[C@]1(C(=O)N2)[C@H](c2ccc(O)cc2)N2[C@H](c3ccccc3)[C@H](c3ccccc3)OC(=O)[C@H]2[C@@H]1C(=O)NC[C@H](O)c1ccccc1)C(=O)OC` came in with a z-score of -0.633.
Compound `COc1ccc([Si](C)(C)[C@H]2[C@H](CC(=O)N3Cc4ccccc4C[C@H]3CO)O[C@@]3(C(=O)N(Cc4ccc(N5CCOC5=O)cc4)c4ccccc43)[C@@H]2C)cc1` had a z-score of -1.94.
The result for `COC(=O)c1c(CC[C@@H](CO)NC(=O)N[C@@H](C)Cn2cc(-c3ccccn3)nn2)oc(C(C)=O)c1C(=O)OC` reads -0.0849.
To `COCC(=C=CC[C@H](O)c1ccc(OCCO)cc1)CCO` belongs 0.464.
`N[C@@H](Cc1ccccc1)C(=O)NCc1cn(Cc2ccccc2)nn1` returned a z-score of 0.919.
As to `CCOC(=O)C[C@H]1[C@H](OC(=O)Cc2ccc3c(c2)OCO3)[C@@H](NC(=O)c2ccc3ccccc3n2)c2cc(OCCCO)ccc2N1C(=O)c1ccccc1`, the z-score was -1.07.
`CC(CO)N1C(=O)[C@]2(C)C3C(=O)OCCC/C=C\[C@H]3OC23C=CCN(c2ccc(Cl)cc2)C(=O)[C@@H]13` (some centres undefined) yielded a z-score of -0.302.
The result for `CC(=O)NCCCC[C@@H]1NC(=O)[C@@H]2C[C@H](C(=O)NCCCCCN)[C@H](c3ccc(O)cc3)N2C1=O` reads 0.774; that for `COC(=O)[C@@]1(Cc2ccccc2)[C@H]2c3cc(C(=O)N(C)C)n(Cc4ccc(C)o4)c3C[C@H]2CN1C(=O)c1ccccc1`, -1.88.
In turn, `CCCC[C@@H](O)C1=C(COc2ccccc2)C[C@H]2C(=O)N(Cc3ccccc3)C(=O)[C@H]2[C@H]1CO` had a z-score of -0.172.
With `COC(=O)C1(CC(C)C)C=C2C(=C(c3ccccc3)C(=O)C2C)CN1` (centres undefined), the z-score was -1.1.
The result for `COc1ccc(CCNC(=O)[C@@]2(c3ccc([N+](=O)[O-])cc3)CC(=O)N(C3CCCCC3)[C@@H]2c2ccc(CO)cc2)cc1` reads 0.954.

(Values after PubChem BioAssay.)
